Assay results taken from the supplement of paper PMC10849652.
Of roughly 7,900 targets only a part is listed; those with a hit were picked by preference. About 0.6% of all pairs of compound and target were hits.

Columns and labels:
Assay in all cases: log2 fold change, soluble protein after heating vs DMSO (PISA); higher = thermal stabilisation; K562 cells, 10 uM, 30 min; active = over 0.2 and 3.5 SD of the protein, either way, in both replicates (recomputed)
[1] = compound: NC(=O)Nc1cc(-c2cccc(F)c2)sc1C(=O)N[C@H]1CCCNC1
Outline: (§1)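 K562 cells at 2×10^6 cells/mL were exposed to 10 μM compound for 30 min, then aliquots were heated for 3 min across 48°C-58°C, pooled, and extracted in PBS containing 0.5% NP-40 at 4°C. The supernatant after 21,000xg for 90 min was taken as soluble protein and measured by TMTpro 16plex LC-MS/MS with channel sums equalised. Thermal stability is reported relative to control samples, with values from duplicates. Fold changes are given on a log2 scale.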

[2] = compound: NC(=O)c1cnc(N[C@@H]2CCCC[C@@H]2N)nc1Nc1cccc(-n2nccn2)c1
Outline: as §1

[3] = compound: NC1(c2ccc(-c3nc4ccn5c(=O)[nH]nc5c4cc3-c3ccccc3)cc2)CCC1
Outline: as §1

[4] = compound: NCC(=O)Nc1ccc(-n2nc(C(F)(F)F)cc2-c2ccc3c(ccc4ccccc43)c2)cc1
Outline: as §1

entinostat = compound: Nc1ccccc1NC(=O)c1ccc(CNC(=O)OCc2cccnc2)cc1 [entinostat]
Outline: as §1

vorinostat = compound: O=C(CCCCCCC(=O)Nc1ccccc1)NO [vorinostat]
Outline: as §1

citarinostat = compound: O=C(CCCCCCNC(=O)c1cnc(N(c2ccccc2)c2ccccc2Cl)nc1)NO [citarinostat]
Outline: as §1

silmitasertib = compound: O=C(O)c1ccc2c(c1)nc(Nc1cccc(Cl)c1)c1ccncc12 [silmitasertib]
Outline: as §1

[5] = compound: O=C1NC(=O)C(c2cnc3ccccn23)=C1c1cn2c3c(cc(F)cc13)CN(C(=O)N1CCCCC1)CC2
Outline: as §1

[6] = compound: c1cc(OCCN2CCCCC2)cc(-c2n[nH]c3ccc(-c4nnc[nH]4)cc23)c1
Outline: as §1

entospletinib = compound: c1cn2cc(-c3ccc4cn[nH]c4c3)nc(Nc3ccc(N4CCOCC4)cc3)c2n1 [entospletinib]
Outline: as §1

Measured: log2 fold change

NFATC2 (UniProt Q13469)
inactive: [1] -0.076 | [2] -0.203 | [3] -0.064 | [4] -0.075 | entinostat 0.147 | vorinostat -0.011 | citarinostat 0.101 | silmitasertib -0.078 | [5] -0.062 | [6] -0.258 | entospletinib -0.012

MIS12 (UniProt Q9H081)
inactive: [1] 0.016 | [2] -0.084 | [3] -0.079 | [4] -0.101 | entinostat 0.027 | vorinostat 0.123 | citarinostat 0.014 | silmitasertib 0.016 | [5] 0.02 | [6] -0.081 | entospletinib -0.003

NDUFB1 (UniProt O75438)
Sequence of UniProt O75438 (O75438 whole entry, looked up): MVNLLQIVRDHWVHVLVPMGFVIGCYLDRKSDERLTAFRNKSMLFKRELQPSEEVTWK
inactive: [1] 0.053 | [2] -0.114 | [3] -0.007 | [4] -0.134 | entinostat 0.055 | vorinostat 0.108 | citarinostat -0.026 | silmitasertib -0.014 | [5] -0.124 | [6] 0.012 | entospletinib 0.017

OXSM (UniProt Q9NWU1)
Sequence of UniProt Q9NWU1 (Q9NWU1 whole entry, looked up): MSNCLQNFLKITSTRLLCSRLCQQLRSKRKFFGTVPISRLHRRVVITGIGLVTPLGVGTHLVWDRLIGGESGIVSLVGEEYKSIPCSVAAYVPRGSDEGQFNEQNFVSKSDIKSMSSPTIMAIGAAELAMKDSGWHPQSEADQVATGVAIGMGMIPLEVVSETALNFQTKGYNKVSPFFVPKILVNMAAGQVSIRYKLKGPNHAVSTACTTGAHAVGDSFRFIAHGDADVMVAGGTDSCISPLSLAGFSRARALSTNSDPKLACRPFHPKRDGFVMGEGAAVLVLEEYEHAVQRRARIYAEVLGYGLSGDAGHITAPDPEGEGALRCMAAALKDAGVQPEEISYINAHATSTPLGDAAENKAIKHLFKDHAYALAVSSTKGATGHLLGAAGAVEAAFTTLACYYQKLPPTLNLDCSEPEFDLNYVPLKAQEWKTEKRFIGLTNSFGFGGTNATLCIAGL
inactive: [1] 0.016 | [2] 0.068 | [3] -0.026 | [4] 0.049 | entinostat -0.019 | vorinostat -0.028 | citarinostat 0.037 | silmitasertib -0.04 | [5] -0.011 | [6] -0.015 | entospletinib -0.023

NUP107 (UniProt P57740)
inactive: [1] -0.009 | [2] -0.022 | [3] 0.056 | [4] -0.032 | entinostat -0.039 | vorinostat 0.416 | citarinostat 0.016 | silmitasertib 0.085 | [5] 0.045 | [6] -0.109 | entospletinib -0.072

MRPS22 (UniProt P82650)
inactive: [1] -0.008 | [2] 0.031 | [3] -0.098 | [4] 0.006 | entinostat 0.027 | vorinostat 0.131 | citarinostat 0.035 | silmitasertib -0.071 | [5] -0.069 | [6] -0.006 | entospletinib 0.057

NUDT16 (UniProt Q96DE0)
Sequence of UniProt Q96DE0 (Q96DE0 whole entry, looked up): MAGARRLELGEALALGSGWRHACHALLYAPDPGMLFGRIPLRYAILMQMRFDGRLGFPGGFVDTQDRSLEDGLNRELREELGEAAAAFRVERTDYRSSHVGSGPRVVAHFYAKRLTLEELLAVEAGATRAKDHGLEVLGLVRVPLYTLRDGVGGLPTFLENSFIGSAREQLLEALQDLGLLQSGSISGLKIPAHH
inactive: [1] 0.02 | [2] 0.08 | [3] -0.01 | entinostat 0 | vorinostat -0.069 | citarinostat 0.018 | silmitasertib 0.016 | [5] -0.106 | [6] 0.034 | entospletinib 0.044
active: [4] 0.205

OAT (UniProt P04181)
inactive: [1] -0.051 | [2] -0.076 | [3] -0.235 | [4] -0.058 | entinostat 0.029 | vorinostat 0.129 | citarinostat 0.131 | silmitasertib -0.036 | [5] -0.031 | [6] 0.006 | entospletinib -0.012

NCL (UniProt P19338)
Sequence of UniProt P19338 (P19338 whole entry, looked up): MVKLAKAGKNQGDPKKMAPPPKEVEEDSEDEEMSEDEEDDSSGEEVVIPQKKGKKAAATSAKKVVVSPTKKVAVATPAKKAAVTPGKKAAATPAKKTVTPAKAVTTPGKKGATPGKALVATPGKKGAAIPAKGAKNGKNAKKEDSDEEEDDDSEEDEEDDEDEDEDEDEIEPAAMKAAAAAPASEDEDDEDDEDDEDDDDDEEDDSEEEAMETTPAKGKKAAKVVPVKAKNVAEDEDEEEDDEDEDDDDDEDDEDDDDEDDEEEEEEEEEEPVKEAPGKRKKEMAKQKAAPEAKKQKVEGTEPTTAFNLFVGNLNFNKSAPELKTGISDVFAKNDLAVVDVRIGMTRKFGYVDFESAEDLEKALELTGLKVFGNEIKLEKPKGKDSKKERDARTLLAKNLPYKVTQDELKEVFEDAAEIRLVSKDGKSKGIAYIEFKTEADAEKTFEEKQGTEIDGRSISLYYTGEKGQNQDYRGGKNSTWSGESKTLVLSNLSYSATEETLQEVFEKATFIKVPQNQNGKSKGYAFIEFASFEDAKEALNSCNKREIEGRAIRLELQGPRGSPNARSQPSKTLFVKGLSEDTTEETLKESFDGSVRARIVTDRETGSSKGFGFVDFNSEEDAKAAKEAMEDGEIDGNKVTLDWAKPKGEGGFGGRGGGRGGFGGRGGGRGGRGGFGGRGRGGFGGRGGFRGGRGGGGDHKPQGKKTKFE
inactive: [1] 0.015 | [2] 0.024 | [3] 0.331 | [4] 0.156 | entinostat -0.093 | vorinostat -0.018 | citarinostat -0.105 | silmitasertib 0.2 | [5] 0.147 | [6] -0.171 | entospletinib 0.102

NELFB isoform 2 (UniProt Q8WX92)
Sequence of UniProt Q8WX92 (Q8WX92 whole entry, looked up): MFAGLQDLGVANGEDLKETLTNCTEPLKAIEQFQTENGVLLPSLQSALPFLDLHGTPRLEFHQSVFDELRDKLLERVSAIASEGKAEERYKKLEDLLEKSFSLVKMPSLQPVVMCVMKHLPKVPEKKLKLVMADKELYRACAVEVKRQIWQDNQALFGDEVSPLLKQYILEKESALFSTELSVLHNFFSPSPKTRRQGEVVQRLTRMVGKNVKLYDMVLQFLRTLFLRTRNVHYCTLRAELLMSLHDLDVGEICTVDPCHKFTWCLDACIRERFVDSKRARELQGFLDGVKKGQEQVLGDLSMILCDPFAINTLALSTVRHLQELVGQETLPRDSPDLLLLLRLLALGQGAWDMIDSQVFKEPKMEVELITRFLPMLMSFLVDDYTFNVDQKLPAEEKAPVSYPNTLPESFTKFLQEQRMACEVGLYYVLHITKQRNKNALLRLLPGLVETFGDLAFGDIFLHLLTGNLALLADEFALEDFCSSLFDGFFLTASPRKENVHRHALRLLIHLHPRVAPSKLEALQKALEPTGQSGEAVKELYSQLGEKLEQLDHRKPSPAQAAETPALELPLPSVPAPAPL
inactive: [1] -0.021 | [2] -0.016 | [3] -0.074 | [4] -0.107 | entinostat 0.062 | vorinostat 0.059 | citarinostat 0.102 | silmitasertib 0.021 | [5] -0.086 | [6] -0.001 | entospletinib -0.039

MTOR (UniProt P42345)
inactive: [1] -0.016 | [2] -0.102 | [4] -0.111 | entinostat 0.042 | vorinostat 0.049 | citarinostat 0.035 | silmitasertib 0.102 | [5] -0.065 | [6] -0.004 | entospletinib -0.012
active: [3] -0.315

NCKAP1 isoform 2 (UniProt Q9Y2A7)
inactive: [1] 0.066 | [2] -0.009 | [3] -0.12 | [4] -0.025 | entinostat 0.024 | vorinostat 0.063 | citarinostat 0.015 | silmitasertib -0.029 | [5] -0.055 | [6] 0.046 | entospletinib -0.041

MRPS26 (UniProt Q9BYN8)
inactive: [1] -0.067 | [2] -0.022 | [3] -0.088 | [4] 0.092 | entinostat 0.022 | vorinostat 0.171 | citarinostat -0.04 | silmitasertib -0.044 | [5] -0.039 | [6] 0 | entospletinib 0.078

NAP1L1 (UniProt P55209)
Sequence of UniProt P55209 (P55209 whole entry, looked up): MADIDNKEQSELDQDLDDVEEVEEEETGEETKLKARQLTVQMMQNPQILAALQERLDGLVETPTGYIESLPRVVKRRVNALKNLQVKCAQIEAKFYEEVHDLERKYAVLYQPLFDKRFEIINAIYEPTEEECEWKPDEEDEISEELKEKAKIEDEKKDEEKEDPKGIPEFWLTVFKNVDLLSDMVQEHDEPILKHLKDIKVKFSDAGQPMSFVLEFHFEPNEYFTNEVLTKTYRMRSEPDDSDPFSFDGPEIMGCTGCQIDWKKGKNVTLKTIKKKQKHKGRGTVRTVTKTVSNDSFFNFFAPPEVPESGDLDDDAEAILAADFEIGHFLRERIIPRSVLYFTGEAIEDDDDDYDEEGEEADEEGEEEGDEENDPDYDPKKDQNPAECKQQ
inactive: [1] -0.084 | [2] 0.049 | [3] -0.01 | [4] -0.016 | entinostat 0.02 | vorinostat 0.008 | citarinostat -0.01 | silmitasertib 0.069 | [5] -0.038 | [6] 0.069 | entospletinib 0.028

OGFOD1 (UniProt Q8N543)
inactive: [1] 0.015 | [2] 0.021 | [3] -0.08 | [4] -0.056 | entinostat -0.002 | vorinostat 0.005 | citarinostat 0.012 | silmitasertib 0.02 | [5] -0.072 | [6] -0.006 | entospletinib 0.018

NDFIP1 (UniProt Q9BT67)
Sequence of UniProt Q9BT67 (Q9BT67 whole entry, looked up): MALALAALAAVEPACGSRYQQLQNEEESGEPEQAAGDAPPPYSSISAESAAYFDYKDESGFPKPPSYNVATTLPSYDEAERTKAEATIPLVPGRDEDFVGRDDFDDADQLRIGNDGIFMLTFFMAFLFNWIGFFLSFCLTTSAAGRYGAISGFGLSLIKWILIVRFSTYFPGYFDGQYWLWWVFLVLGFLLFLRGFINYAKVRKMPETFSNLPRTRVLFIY
inactive: [1] 0.104 | [2] -0.16 | [3] -0.029 | [4] -0.249 | entinostat -0.291 | vorinostat -0.051 | citarinostat 0.025 | silmitasertib 0.27 | [5] 0.352 | [6] 0.007 | entospletinib -0.003

MNAT1 (UniProt P51948)
inactive: [1] -0.055 | [2] -0.039 | [3] 0.005 | [4] -0.058 | entinostat -0.028 | vorinostat -0.003 | citarinostat 0.078 | silmitasertib -0.015 | [5] -0.047 | [6] -0.036 | entospletinib -0.065

NAPG (UniProt Q99747)
Sequence of UniProt Q99747 (Q99747 whole entry, looked up): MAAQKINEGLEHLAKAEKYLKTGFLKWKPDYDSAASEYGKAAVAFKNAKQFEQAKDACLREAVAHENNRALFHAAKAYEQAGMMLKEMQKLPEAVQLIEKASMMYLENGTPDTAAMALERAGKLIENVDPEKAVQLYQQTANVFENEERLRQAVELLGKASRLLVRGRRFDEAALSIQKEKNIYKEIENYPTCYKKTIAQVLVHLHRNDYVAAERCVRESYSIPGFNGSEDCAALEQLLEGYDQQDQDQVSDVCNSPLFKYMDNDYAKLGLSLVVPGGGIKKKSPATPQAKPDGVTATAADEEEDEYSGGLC
inactive: [1] -0.027 | [2] -0.087 | [3] -0.085 | [4] -0.094 | entinostat 0.102 | vorinostat 0.117 | citarinostat 0.075 | silmitasertib 0.032 | [5] -0.029 | [6] -0.017 | entospletinib 0.037

MRPS27 isoform 2 (UniProt Q92552)
inactive: [1] 0.067 | [2] -0.015 | [3] -0.105 | [4] -0.007 | entinostat 0.011 | vorinostat 0.104 | citarinostat 0.08 | silmitasertib -0.04 | [5] 0.049 | [6] -0.012 | entospletinib -0.029

NCAPH (UniProt Q15003)
Sequence of UniProt Q15003 (Q15003 whole entry, looked up): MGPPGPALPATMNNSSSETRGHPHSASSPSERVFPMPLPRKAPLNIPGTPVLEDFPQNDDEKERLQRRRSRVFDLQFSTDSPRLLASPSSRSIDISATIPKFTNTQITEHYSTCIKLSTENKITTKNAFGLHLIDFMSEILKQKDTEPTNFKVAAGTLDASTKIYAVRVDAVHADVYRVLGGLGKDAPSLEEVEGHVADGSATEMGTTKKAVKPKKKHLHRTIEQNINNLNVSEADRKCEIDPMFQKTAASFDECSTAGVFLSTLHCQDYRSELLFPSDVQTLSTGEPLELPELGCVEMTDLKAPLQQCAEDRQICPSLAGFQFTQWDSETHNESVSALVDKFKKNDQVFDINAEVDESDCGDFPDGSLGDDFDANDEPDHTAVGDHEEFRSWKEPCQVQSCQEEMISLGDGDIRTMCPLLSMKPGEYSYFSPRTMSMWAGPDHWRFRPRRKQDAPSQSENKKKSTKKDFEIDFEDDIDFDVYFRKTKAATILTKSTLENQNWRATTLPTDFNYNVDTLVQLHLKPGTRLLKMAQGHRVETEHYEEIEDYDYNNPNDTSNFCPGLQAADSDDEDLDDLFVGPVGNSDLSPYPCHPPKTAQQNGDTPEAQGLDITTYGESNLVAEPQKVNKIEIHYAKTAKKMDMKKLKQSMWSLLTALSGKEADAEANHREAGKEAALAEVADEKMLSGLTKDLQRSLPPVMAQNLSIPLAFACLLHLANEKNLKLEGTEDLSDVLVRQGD
inactive: [1] -0.086 | [2] -0.036 | [3] -0.092 | [4] -0.043 | entinostat 0.038 | vorinostat 0.029 | citarinostat 0.029 | silmitasertib 0.098 | [5] 0 | [6] -0.009 | entospletinib 0.012

NECTIN2 (UniProt Q92692)
inactive: [1] 0 | [2] 0.107 | [3] 0.056 | [4] 0.099 | entinostat -0.029 | vorinostat -0.041 | citarinostat 0.034 | silmitasertib -0.081 | [5] -0.03 | [6] -0.006 | entospletinib -0.016

NELFA (UniProt Q9H3P2)
Sequence of UniProt Q9H3P2 (Q9H3P2 whole entry, looked up): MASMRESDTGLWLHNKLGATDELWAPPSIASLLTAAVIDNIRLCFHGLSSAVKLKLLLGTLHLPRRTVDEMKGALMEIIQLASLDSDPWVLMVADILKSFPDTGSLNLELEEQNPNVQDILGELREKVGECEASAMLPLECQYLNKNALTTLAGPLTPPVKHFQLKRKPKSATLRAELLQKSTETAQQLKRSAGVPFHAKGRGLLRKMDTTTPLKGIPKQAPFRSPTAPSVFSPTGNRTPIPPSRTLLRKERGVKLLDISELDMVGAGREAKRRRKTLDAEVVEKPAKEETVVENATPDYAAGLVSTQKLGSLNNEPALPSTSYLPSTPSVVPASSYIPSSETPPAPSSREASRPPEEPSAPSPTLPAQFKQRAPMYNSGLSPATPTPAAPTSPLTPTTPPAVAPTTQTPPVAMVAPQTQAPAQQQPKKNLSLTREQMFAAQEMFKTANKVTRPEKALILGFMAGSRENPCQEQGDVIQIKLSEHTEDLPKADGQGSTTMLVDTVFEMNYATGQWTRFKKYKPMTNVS
inactive: [1] 0.038 | [2] -0.016 | [3] 0.142 | [4] -0.245 | entinostat 0.002 | vorinostat 0.061 | citarinostat -0.169 | silmitasertib 0.065 | [5] -0.183 | [6] 0.002 | entospletinib -0.005

MSH2 (UniProt P43246)
inactive: [1] -0.069 | [2] -0.06 | [3] -0.109 | [4] -0.138 | entinostat 0.074 | vorinostat 0.032 | citarinostat 0.089 | silmitasertib 0.037 | [5] -0.091 | [6] -0.003 | entospletinib -0.006

NFYC (UniProt Q13952)
Sequence of UniProt Q13952 (Q13952 whole entry, looked up): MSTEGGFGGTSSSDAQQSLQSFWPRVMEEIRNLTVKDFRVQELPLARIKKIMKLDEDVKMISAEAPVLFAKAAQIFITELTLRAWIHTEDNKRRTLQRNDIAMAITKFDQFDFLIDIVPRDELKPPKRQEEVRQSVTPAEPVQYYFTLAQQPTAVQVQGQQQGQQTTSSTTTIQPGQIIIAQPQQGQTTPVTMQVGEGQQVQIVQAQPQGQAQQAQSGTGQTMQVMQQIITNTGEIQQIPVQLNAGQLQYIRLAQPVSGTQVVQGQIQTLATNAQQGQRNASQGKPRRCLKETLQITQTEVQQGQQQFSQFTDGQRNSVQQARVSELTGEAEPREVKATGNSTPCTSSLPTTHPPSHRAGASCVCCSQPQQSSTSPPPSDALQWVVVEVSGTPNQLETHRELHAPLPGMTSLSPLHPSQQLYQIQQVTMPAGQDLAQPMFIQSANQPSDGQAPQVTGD
inactive: [1] 0.008 | [2] -0.079 | [3] -0.054 | [4] -0.027 | entinostat -0.034 | vorinostat -0.057 | citarinostat -0.002 | silmitasertib 0.024 | [5] -0.058 | [6] -0.044 | entospletinib 0.033

MRPS10 (UniProt P82664)
inactive: [1] -0.014 | [2] 0.004 | [3] -0.052 | [4] 0.011 | entinostat -0.033 | vorinostat 0.057 | citarinostat 0.07 | silmitasertib -0.048 | [5] 0 | [6] -0.08 | entospletinib 0.054

NUDT21 (UniProt O43809)
Sequence of UniProt O43809 (O43809 whole entry, looked up): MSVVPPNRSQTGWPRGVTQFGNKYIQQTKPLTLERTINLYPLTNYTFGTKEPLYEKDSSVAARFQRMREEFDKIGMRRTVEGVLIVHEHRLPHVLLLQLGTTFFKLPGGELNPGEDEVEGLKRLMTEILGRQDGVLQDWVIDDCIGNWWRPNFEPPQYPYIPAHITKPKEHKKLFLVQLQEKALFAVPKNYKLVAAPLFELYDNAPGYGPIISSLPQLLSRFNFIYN
inactive: [1] -0.042 | [2] -0.002 | [3] 0.049 | [4] -0.007 | entinostat 0.037 | vorinostat -0.078 | citarinostat 0.029 | silmitasertib -0.124 | [5] 0.062 | [6] -0.131 | entospletinib 0.016

MND1 (UniProt Q9BWT6)
inactive: [1] -0.024 | [2] -0.012 | [3] -0.118 | [4] -0.119 | entinostat 0.041 | vorinostat -0.11 | citarinostat -0.033 | silmitasertib -0.014 | [5] -0.042 | [6] -0.146 | entospletinib 0.047
